Assay [1] concerns the target Rap guanine nucleotide exchange factor 3 (Homo sapiens) (UniProt O95398). As to the kind of experiment: Confirmatory qHTS for antagonist of cAMP-regulated guanine nucleotide exchange factor 3 (EPAC1) (AID 1645880).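 For activity, negative = inhibition: plate controls were DMSO only for no effect and full effect of the ATA control for full effect.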 Note: nearly all actives have a fitted effect of over 55% in size. Note: potency is the fitted concentration of half-maximal effect. To be noted: EPAC1 Rap1B-BODIPY-GDP exchange, fluorescence; activity, negative = inhibition: at 115 µM (top of the series). The procedure, abridged: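 Released BODIPY-GDP fluoresces less than Rap1-bound BODIPY-GDP; the signal is followed at 480/540 nm at 5-min intervals over 30 min, after 5 min at room temperature. Reactions contain 100 nM EPAC1, 250 nM RAP1B-BODIPY-GDP and 50 uM GDP; results are normalized to ATA and DMSO.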

The target is the same in assay [2]. Briefly: Confirmatory qHTS for agonist of cAMP-regulated guanine nucleotide exchange factor 3 (EPAC1) (AID 1645881).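 Note: EPAC1 catalysed release of BODIPY-GDP from Rap1B seen as fluorescence loss; 100% = effect of cAMP agonist control; nearly all actives have a fitted effect of over 75% in size.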
Assay [3] has as its target Rap guanine nucleotide exchange factor 4 (Homo sapiens) (UniProt Q8WZA2). Briefly: Confirmatory qHTS for agonist of cAMP-regulated guanine nucleotide exchange factor 4 (EPAC2) (AID 1645884).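 Note: nucleotide exchange releases bodipy-GDP from Rap1 and this lowers its fluorescence; % is set by controls: 0 for no effect and ±100 for the full control effect; nearly all actives have a fitted effect of over 65% in size.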 A general note: In qHTS, concentration-response curves come from the screen itself.
For assay [4] the target is unchanged. Briefly: Confirmatory qHTS for antagonist of cAMP-regulated guanine nucleotide exchange factor 4 (EPAC2) (AID 1645885). For activity change, negative = inhibition: % is set by controls: 0 for no effect and ±100 for the full control effect. Note: nearly all actives have a fitted effect of over 25% in size. Note: potency is the fitted concentration of half-maximal effect.
Assay [5] deals with Rap guanine nucleotide exchange factor 3 (Homo sapiens) (UniProt O95398). As to the kind of experiment: Counterscreen qHTS for antagonist of cAMP-regulated guanine nucleotide exchange factor 3 (EPAC1) (AID 1645888). Note: % of control where 0% means no effect. The procedure, abridged:
(§1)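 Rap1B-BODIPY-GDP 250 nM + GDP 50 uM; cpds 7-pt, final 9.74 nM–152 uM (activator mode) or from 7.32 nM upwards (inhibitor mode); RT; FI 480/540 nm at 5 and 30 min, then ± cAMP, reread.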
(In general: Counterscreens check selectivity or assay interference.)

For assay [6] the target is unchanged. As to the kind of experiment: Counterscreen qHTS for agonist of cAMP-regulated guanine nucleotide exchange factor 3 (EPAC1) (AID 1645889). Note: % of control where 0% means no effect; nearly all actives have a fitted effect of over 40% in size. The procedure, abridged:
as §1

The structures appear in SMILES notation. Records with an inconclusive call do not appear. Values without a mark were called inactive. Active and inactive are the calls of the source. Calls come from the whole dose curve; as a rule, active = well fitted curve in the direction sought with a large enough effect; inconclusive = small, poorly fitted or top-dose-only effect, or another doubt; inactive = no such curve, though single readings can be large; an effect the other way counts as inactive or inconclusive.

We go through 20 molecules from PubChem BioAssay (NCATS).

Sequence of Rap guanine nucleotide exchange factor 4 (Homo sapiens) (Q8WZA2 whole entry, looked up): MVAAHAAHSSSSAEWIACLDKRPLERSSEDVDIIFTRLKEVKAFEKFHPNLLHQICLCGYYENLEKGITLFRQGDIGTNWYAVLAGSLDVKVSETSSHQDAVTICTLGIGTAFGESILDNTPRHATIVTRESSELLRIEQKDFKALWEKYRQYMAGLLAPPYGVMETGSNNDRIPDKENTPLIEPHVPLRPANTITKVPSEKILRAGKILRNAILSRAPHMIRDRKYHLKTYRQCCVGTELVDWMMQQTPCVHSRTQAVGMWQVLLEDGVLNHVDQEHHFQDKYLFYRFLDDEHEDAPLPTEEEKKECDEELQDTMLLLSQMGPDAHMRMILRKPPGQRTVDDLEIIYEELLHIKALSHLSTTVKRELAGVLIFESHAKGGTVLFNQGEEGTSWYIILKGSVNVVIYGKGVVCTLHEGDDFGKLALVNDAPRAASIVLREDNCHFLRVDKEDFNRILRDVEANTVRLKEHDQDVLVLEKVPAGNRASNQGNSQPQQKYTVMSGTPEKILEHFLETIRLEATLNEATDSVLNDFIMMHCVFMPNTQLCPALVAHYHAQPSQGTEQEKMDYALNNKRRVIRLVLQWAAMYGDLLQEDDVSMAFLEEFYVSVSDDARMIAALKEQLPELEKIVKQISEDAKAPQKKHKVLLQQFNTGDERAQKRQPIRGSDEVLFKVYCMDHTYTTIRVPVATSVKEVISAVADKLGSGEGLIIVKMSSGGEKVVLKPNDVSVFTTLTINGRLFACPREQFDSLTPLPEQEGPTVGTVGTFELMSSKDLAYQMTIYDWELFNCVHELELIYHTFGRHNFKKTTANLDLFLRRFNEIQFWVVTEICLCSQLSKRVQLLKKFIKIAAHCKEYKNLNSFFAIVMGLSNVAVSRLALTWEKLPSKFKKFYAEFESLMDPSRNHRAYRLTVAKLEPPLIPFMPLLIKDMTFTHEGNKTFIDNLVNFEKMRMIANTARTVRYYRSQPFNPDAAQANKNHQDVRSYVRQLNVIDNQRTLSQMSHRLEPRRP
Sequence of Rap guanine nucleotide exchange factor 3 (Homo sapiens) (O95398 whole entry, looked up): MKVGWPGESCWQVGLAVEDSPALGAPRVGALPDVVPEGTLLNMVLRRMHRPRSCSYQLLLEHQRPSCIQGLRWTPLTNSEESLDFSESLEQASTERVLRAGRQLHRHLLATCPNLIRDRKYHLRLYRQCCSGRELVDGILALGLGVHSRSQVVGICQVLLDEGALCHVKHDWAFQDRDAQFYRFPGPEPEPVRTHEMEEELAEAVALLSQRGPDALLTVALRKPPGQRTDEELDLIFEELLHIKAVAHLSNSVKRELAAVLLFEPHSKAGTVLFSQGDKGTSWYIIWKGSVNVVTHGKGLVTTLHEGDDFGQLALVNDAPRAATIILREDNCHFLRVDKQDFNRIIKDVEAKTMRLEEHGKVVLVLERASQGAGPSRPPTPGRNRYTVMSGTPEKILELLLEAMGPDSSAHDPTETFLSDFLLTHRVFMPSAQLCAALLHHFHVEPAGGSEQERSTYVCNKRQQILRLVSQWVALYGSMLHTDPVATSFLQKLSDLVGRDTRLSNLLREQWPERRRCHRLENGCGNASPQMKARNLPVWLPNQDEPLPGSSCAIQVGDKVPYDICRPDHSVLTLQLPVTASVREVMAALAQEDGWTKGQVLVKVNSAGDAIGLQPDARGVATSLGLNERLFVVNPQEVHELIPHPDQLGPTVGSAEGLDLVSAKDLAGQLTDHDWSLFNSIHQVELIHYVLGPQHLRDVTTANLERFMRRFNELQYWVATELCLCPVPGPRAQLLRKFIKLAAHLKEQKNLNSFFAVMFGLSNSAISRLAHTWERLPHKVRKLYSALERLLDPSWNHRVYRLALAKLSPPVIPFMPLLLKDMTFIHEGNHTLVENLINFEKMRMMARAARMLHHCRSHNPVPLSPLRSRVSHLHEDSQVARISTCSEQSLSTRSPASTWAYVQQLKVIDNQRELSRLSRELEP

Consider `Cc1ccc(N=Cc2cc(Cc3ccccc3Cl)cc([N+](=O)[O-])c2O)c(O)c1`, for which, in assay [1], the Potency was 10.7 µM (active). For the same molecule, the Potency entry in assay [2], in assay [3], in assay [4], in assay [5] and in assay [6] was “inactive” throughout.

With `CCOC(=O)N1CCN(C(=O)C(C)(C)Oc2ccc(Cl)cc2)CC1`, the Potency entry in assay [1] and in assay [2] was “inactive” each time. Also, the activation in assay [3] was 3.62% [at 17.1 µM, percent relative to cAMP agonist control]; in assay [6] it was 21.9% [at 30.8 µM]. The Potency in assay [4] is 0.239 µM (active). Also, in assay [5], the activity change, negative = inhibition is 6.37% [at 30.8 µM].

For the molecule `COc1ccccc1N1CCN(S(=O)(=O)c2ccc3c(c2)NC(=O)C(C)C(=O)N3)CC1` (stereo not given), the Potency result in assay [1], in assay [2], in assay [3], in assay [4], in assay [5] and in assay [6] was “inactive” each time.

On to `Cc1nc(-[n+]2nc(-c3ccncc3)nn2-c2ccccc2)sc1C`, for which the Potency in assay [1] is 22.4 µM (active). In addition, the Potency result in assay [2] and in assay [4] was “inactive” in each case. The activation in assay [3] is 5.19% [at 17.1 µM, percent relative to cAMP agonist control]; in assay [6] it was 2.91% [at 30.8 µM]. The activity change, negative = inhibition in assay [5] is -23.3% [at 30.8 µM].

On to `Cc1cccc(NC(=O)c2cc(S(=O)(=O)N(C)c3ccc(F)cc3)ccc2Cl)n1`, for which the Potency result in assay [1], in assay [2], in assay [3], in assay [4], in assay [5] and in assay [6] was “inactive” each time.

On to `CN(CC(=O)Nc1ccccc1Sc1ccccc1)C1CCCCC1`, for which the Potency result in assay [1], in assay [2], in assay [3], in assay [4], in assay [5] and in assay [6] was “inactive” throughout.

As to `O=C(Nc1ncccc1O)c1ccc2c(c1)OCCO2`, the Potency result in assay [1], in assay [2] and in assay [4] was “inactive” in each case. The activation in assay [3] was 2.78% [at 17.1 µM, percent relative to cAMP agonist control]; in assay [6], 22.4% [at 30.8 µM]. Also, in assay [5], the activity change, negative = inhibition was 6.79% [at 30.8 µM].

In the case of `Cc1ccc(S(=O)(=O)N2CC(C(=O)O)=CC[C@H]2c2ccc(Cl)cc2)cc1`, the Potency result in assay [1], in assay [2], in assay [3], in assay [4], in assay [5] and in assay [6] was “inactive” in each case.

Consider `CCN(c1ccccc1)S(=O)(=O)c1ccc(C(=O)Nc2ccncc2)cc1`, for which the Potency result in assay [1], in assay [2] and in assay [4] was “inactive” each time. For the same molecule, the activation in assay [3] is -2.02% [at 17.1 µM, percent relative to cAMP agonist control]; in assay [6], 15% [at 30.8 µM]. In addition, the activity change, negative = inhibition in assay [5] is -7.46% [at 30.8 µM].

Turning to `[O-][n+]1c2ccccc2[n+]([O-])c2cc(O)ccc21`, the Potency in assay [1] is 37.9 µM (active). Further, the Potency result in assay [2], in assay [3], in assay [4], in assay [5] and in assay [6] was “inactive” each time.

In the case of `N#C/C(=C(/O)C(Cl)(Cl)Cl)c1nc2ccccc2[nH]1`, the Potency entry in assay [1], in assay [2], in assay [3], in assay [4], in assay [5] and in assay [6] was “inactive” throughout.

Take `Cc1sc2ncnc(N3CCC(C(=O)Nc4ccccc4C(C)(C)C)CC3)c2c1C`: the Potency result in assay [1], in assay [2], in assay [3], in assay [4], in assay [5] and in assay [6] was “inactive” each time.

With `COc1ccc(/C(N)=N/OC(=O)c2ccc(C)c([N+](=O)[O-])c2)cc1`, the Potency entry in assay [1], in assay [2] and in assay [4] was “inactive” throughout. In addition, the activation in assay [3] is 8.03% [at 17.1 µM, percent relative to cAMP agonist control]; in assay [6] it was 16.7% [at 30.8 µM]. Moreover, the activity change, negative = inhibition in assay [5] was 4.78% [at 30.8 µM].

For `Cc1ccc(S(=O)(=O)CCC(=O)Nc2sccc2C#N)cc1`, the Potency entry in assay [1], in assay [2] and in assay [4] was “inactive” in each case. Besides, the activation in assay [3] was 6.67% [at 17.1 µM, percent relative to cAMP agonist control]; in assay [6], 34.4% [at 30.8 µM]. In addition, the activity change, negative = inhibition in assay [5] is -10.4% [at 30.8 µM].

`CCN(CC)c1nc2ccccc2n(Cc2cccc(OC)c2)c1=O`: the Potency entry in assay [1], in assay [2], in assay [3], in assay [4], in assay [5] and in assay [6] was “inactive” each time.

`N#C/C(=C\C1=C(N2CCOCC2)C(=C/c2cccc([N+](=O)[O-])c2)/CC1)C(=O)Nc1ccccc1F`: the Potency in assay [1] was 47.8 µM (active). Moreover, the Potency entry in assay [2], in assay [3], in assay [4], in assay [5] and in assay [6] was “inactive” each time.

For `COc1cccc2c1OC1(C)CC2/C(=C(\C)O)C(=O)N1` (stereo not given), the Potency result in assay [1], in assay [2], in assay [3], in assay [4], in assay [5] and in assay [6] was “inactive” throughout.

With `COc1cccc2c1Oc1ncccc1N(C(=O)CCC(=O)NCc1cccc(C)c1)C2`, the Potency entry in assay [1], in assay [2], in assay [3], in assay [4], in assay [5] and in assay [6] was “inactive” each time.

As to `CCCCn1nnc(NC(=O)c2ccco2)n1`, the Potency entry in assay [1], in assay [2] and in assay [4] was “inactive” in each case. Also, the activation is 6.58% [at 17.1 µM, percent relative to cAMP agonist control] in assay [3] and 0.136% [at 30.8 µM] in assay [6]. Moreover, the activity change, negative = inhibition in assay [5] was 4.22% [at 30.8 µM].

With `N#C/C(=C/c1ccc(O)c(O)c1)C(=O)NCc1ccc(Cl)cc1`, the Potency in assay [1] was 12.6 µM (active). Besides, the Potency result in assay [2] and in assay [4] was “inactive” throughout. For the same molecule, the activation in assay [3] was 6.16% [at 17.1 µM, percent relative to cAMP agonist control]; in assay [6], 19.6% [at 30.8 µM]. The activity change, negative = inhibition in assay [5] is -1.17% [at 30.8 µM].
